Tau fibril ThT = tau fibrillization inhibition (ThT binding) | P10636 | recombinant tau K18 P301L, heparin-induced fibrillization, ThT fluorescence | Potency, µM (titrated, usually from 57.4 µM), without a hit: top-dose activity, negative = inhibition, hits mostly inhibitors | actives 2.1% (n = 270,000) | AID 1460; note: potency is the fitted concentration of half-maximal effect; nearly all actives have a fitted effect of over 55% in size
Target sequence (P10636 561-689 P618L limits assumed): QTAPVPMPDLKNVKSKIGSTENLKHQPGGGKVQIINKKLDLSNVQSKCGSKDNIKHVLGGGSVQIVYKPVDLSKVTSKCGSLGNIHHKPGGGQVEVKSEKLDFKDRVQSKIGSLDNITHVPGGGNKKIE
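Heparin-induced (20 uM) aggregation of recombinant human K18 P301L tau, 15 uM unlabeled with 0.24 uM labeled, pH 7 acetate buffer, 6 hr at 37 C with compound. Fibrils quantified by 30 uM ThT fluorescence after 1 hr ambient incubation.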
Tau fluor counter = counter-screen for tau fibril formation inhibitors; tau K18 P301L Alexa594 fluorescence, heparin fibrillization; Potency, µM (titrated, usually from 57.7 µM), without a hit: at the top dose activity change, negative = decrease; actives 0.93% (n = 280,000); note: potency is the fitted concentration of half-maximal effect; nearly all actives have a fitted effect of over 55% in size
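Human tau K18 P301L (15 uM unlabeled, 0.24 uM Alexa 594-labeled) in 100 mM sodium acetate pH 7 with 20 uM heparin, 6 hr at 37 C. ThT 30 uM added, 1 hr ambient; Alexa 594 FP and total fluorescence read at 555/632 nm.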
Tau FP inhib = inhibitors of human tau fibril formation; P10636; K18 P301L tau heparin fibrillization, Alexa594 FP, 6 h; Potency, µM (series often up to 57.7 µM), for the others: at the top dose activity, negative = inhibition, usual class: inhibitors; actives 0.39% (n = 280,000); AID 1468; note: potency is the fitted concentration of half-maximal effect; nearly all actives have a fitted effect of over 55% in size
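Read-out: fluorescence polarization of Alexa 594-labeled tau (0.24 uM), 555 nm excitation, 632 nm emission. Mixtures held 15 uM unlabeled K18 P301L, compound and 20 uM heparin, pH 7 acetate buffer, incubated 6 hr at 37 C.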
Sfp PPTase inh = Sfp phosphopantetheinyl transferase inhibition. Potency, µM, without a hit: largest response in the series, negative = inhibition, actives largely listed as inhibitors. AID 1490. Biochemical Sfp PPTase activity, qHTS. Q9F4F7. actives 3.5% (n = 310,000);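 note: the enzyme is Sfp with the accession as filed and its product quenches rhodamine fluorescence; potency is the fitted concentration of half-maximal effect; 0% = enzyme reaction without inhibitor and -100% = no enzyme wells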
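Fluorescence-quenching assay: 15 nM Sfp-PPTase preincubated 15 min at room temperature with compound, then 5 uM rhodamine-CoA and 12.5 uM BHQ-2-labelled YbbR peptide added. Fluorescence (ex 525/em 598 nm) read at start and after 30 min; difference gives rate.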
Coupling enz = coupling enzyme interference in Giardia aldolase counter-screen; actives 0.67% (n = 290,000); activity change, negative = inhibition, % at 58.2 µM, hits read low; coupling enzyme system counterscreen, AmpLite Red fluorescence; AID 2472; in the data active = activity change below about -30%
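Fluorescence at 525 nm excitation and 598 nm emission measured inhibition of the coupled detection system without aldolase. Compounds (at 57.5 uM final) were preincubated 10 min at room temperature with coupling enzyme reagent before a 20 min substrate/AmpLite Red step.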
Starred values were filed as active, the others as inactive; ? = inconclusive; . = not tested or not shown; [ ] = dose if it differs, or a comment. Sampled rows, rich in hits. Any-hit rate of the full collection: about 5.2%. Unless noted, calls come from the whole dose curve; as a rule, active = well fitted curve in the direction sought with a large enough effect; inconclusive = small, poorly fitted or top-dose-only effect, or another doubt; inactive = no such curve, though single readings can be large; an effect the other way counts as inactive or inconclusive. Unless noted, % is set by controls: 0 for no effect and ±100 for the full control effect.

SMILES	Tau fibril ThT	Tau fluor counter	Tau FP inhib	Sfp PPTase inh	Coupling enz
CN(C)CCCn1c(SCC(=O)Nc2nc(-c3cccc(Br)c3)cs2)nc2ccccc2c1=O	?	-8%	-13%	45µM*	3
C=C1C2c3ccccc3C(CC2(C)O[Si](C)(C)C)N1C(=O)OC (stereo unspecified)	9%[11.5 µM]	2%[11.6 µM]	4%[11.6 µM]	-1%	-1
CCCCC/C=C\C[C@@H]1O[C@H]1C(O)/C=C\C/C=C\CCCC(=O)O (stereo partly specified)	-5%	-4%	-1%	23%	3
COc1cc(C)c(CNc2ccc(OC)c(OC)c2)cc1C	?	?	-6%	-9%	-31*
O=C1/C(=C\c2ccccn2)SC(=S)N1c1ccc(S(=O)(=O)Nc2nccs2)cc1	.	?	3%	56µM*	2
COc1cccc([C@@H]2Oc3ccc(OC)cc3C(=O)[C@H]2OC(=O)NCc2ccco2)c1	-5%	-7%	-5%	-2%	3
COCCn1c(C)cc(C2=NNC(=Nc3ccc(OC)cc3)SC2)c1C	?	-20%	-8%	50µM*	-13
O=C(NNc1nc2ccccc2s1)c1ccccc1F	-12%	-7%	-8%	20%	0
C=CCOC(=O)/C=C/NC(=O)/C=C/C=C/CCCCCCCC(C)O (stereo unspecified)	?	-14%[11.6 µM]	-2%[11.6 µM]	-6%	7
Cc1ccc2[nH]c(=O)c(C(c3nnnn3C3CCCC3)N3CCCc4ccccc43)cc2c1 (stereo unspecified)	?	-27%	11%	8.9µM*	-44*
CCOC(=O)c1ccc(N/C=C/C(=O)C(C)(C)C)cc1	?	-7%	6%	-2%	0
COC(=O)c1ccc(CC(=O)c2c(C)cc(O)cc2O)o1	28µM*	?	?	40µM*	-13
CNC(=O)N(O)C1N(/N=C/c2cc(Br)ccc2O)C(=S)SC1(C)C (stereo unspecified)	.	.	.	79µM*	0
Cc1ccc(-n2c(=O)c3ccc(C(=O)NCc4ccccc4Cl)cc3n(CC(=O)Nc3cccc(F)c3)c2=O)cc1	7%	?	16µM*	.	.
CCc1ccc(C2=NN(C(C)=O)C(c3ccco3)C2)cc1 (stereo unspecified)	?	-12%	9%	25µM*	-6
C[C@@H]1CC[C@H]2C(=O)O[C@H](CN=[N+]=[N-])CN2[C@@H]1c1ccc(Br)cc1	-2%[11.5 µM]	-4%[11.6 µM]	-5%[11.6 µM]	5%	1
CCOC(=O)c1c(NC(=O)OC)sc(C(=O)N(CC)CC)c1C	-14%	-5%	4%	22µM*	1
COC(=O)C(C)Sc1n[nH]c(=S)s1 (stereo unspecified)	-9%	-6%	-3%	50µM*	4
COc1ccc(CNc2ccnc(-c3ccccc3Cl)n2)c(OC)c1	.	.	.	-20%	-2
COc1cccc(Nc2nc(N)c([N+](=O)[O-])c(NCc3ccccc3)n2)c1	?	16µM*[quencher]	?	-7%	-3
CCN1CCN(c2cc(C)c3cc(NC(=O)c4cccc(Cl)c4)ccc3n2)CC1	?	14µM*[quencher]	7%	.	.
C=CC1=C(C)C2=NC1=CC1=NC(=CC3=NC(=CC4=NC(=C2)C(C)=C4CCC(=O)O)C(CCC(=O)O)=C3C)C(C=C)=C1C.[Zn]	6.3µM*	14µM*[quencher]	20µM*	4.5µM*	-14
Cc1ccc(Nc2nc(-c3sc(NC(=O)c4cccc(Cl)c4)nc3C)cs2)cc1	?	?	?	-3%	-2
O=C(CCSCc1cccc(Cl)c1)NCc1ccccc1Cl	-12%	-25%	-5%	.	.
O=C1/C(=C/c2cccnc2)SC(=S)N1N1CCOCC1	?	-12%	-6%	-25%	5
SMILES	Tau fibril ThT	Tau fluor counter	Tau FP inhib	Sfp PPTase inh	Coupling enz
Cc1ccc2c(C)ccc(O)c2n1	-5%	-8%	2%	45µM*	-7
COC(=O)c1ccccc1NC(=O)c1ccc2c(c1)CCN2S(=O)(=O)c1ccc(Cl)cc1	0%	-17%	-9%	.	.
O=[N+]([O-])c1ccc(C[n+]2cccc3ccc4cccnc4c32)cc1	4%	3%	12%	14µM*	-6
NC(=O)CCC1NC(=O)C(Cc2ccccc2)NC(=O)C(Cc2ccc(O)cc2)NC(=O)CCSSCC(C(=O)N2CCCC2C(=O)NC(CCCN=C(N)N)C(=O)NCC(N)=O)NC(=O)C(CC(N)=O)NC1=O (stereo unspecified)	.	.	.	23%	.
Oc1ccc2ccccc2c1C=NCc1ccccc1	?	?	?	-24%	-32*
Cc1ccsc1/C=C/c1ccc2ccccc2n1	?	-17%	-1%	-21%	3
O=C1C(C=Nc2ccccc2O)=C(O)c2ccccc21	?	-29%	-2%	0%	0
